The supplement of paper PMC9897528

These molecules were tested on Scedosporium aurantiacum CBS 136046 (assay: growth inhibition relative to DMSO control (OD600); higher = more antifungal activity, active = 80 or more; extreme values may be limits of the assay). Settings: 5 µM; 72 h; 37 °C.
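Further: conidia screened in RPMI 1640 medium under 5% CO2, growth read by spectrophotometer, medium with 0.5% DMSO serving as the untreated reference.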

Growth inhibition, inactive:
COc1cc2c(O)c3c(c(-c4ccc5c(c4)OCO5)c2cc1OC)C(=O)OC3 25%
CCc1cc(O)c(Oc2cccnc2N)cc1F 12.4%
COc1ccc(SC(=O)N[C@H](CCC(=O)O)C(=O)O)cc1 24.2%
Cc1nc(Nc2ccc(F)cc2)nc(N2CCc3ccccc3C2C)c1C (configuration not stated) 25.2%
O=C(O)c1cc(-c2ccccc2)nc2ccccc12 12.6%
Nc1nc(N)c2c(Sc3ccccc3)cccc2n1 18%
Cc1c(F)cccc1NC(=O)Nc1ccc(Cl)c(S(=O)(=O)[C@H]2CCCNC2)c1O 4.56%
CCOc1ccc(C(=O)NCCc2ccccc2)cc1 33.4%
CC(C)=CCC/C(C)=C/CNCCNC1C2CC3CC(C2)CC1C3 (configuration not stated) 61.4%
CN1CCN(c2ccc3[nH]c(-c4ccc5[nH]c(-c6ccc(O)cc6)nc5c4)nc3c2)CC1 11.7%
COc1ccc2c(c1OC)C(=O)OC2C1c2c(cc3c(c2OC)OCO3)CCN1C (configuration not stated) 14.1%
Fc1ccc2c(/C=C/c3nnn[nH]3)c[nH]c2c1 4.45%
CCCCCCC1c2ccc(O)cc2Oc2cc(O)ccc21 4.47%
OC1O[C@H](CSc2ccc(F)cc2)[C@@H](O)[C@H]1O (some centres not stated) 16.7%
CCCCCCCCC(CP(=O)(O)C(C)N)C(=O)O (configuration not stated) 6.14%
Cc1ncc([N+](=O)[O-])n1CC(O)CN1CCOCC1 (configuration not stated) 31%
Cc1ncc([N+](=O)[O-])n1CC(C)O (configuration not stated) 22.7%
